Laboratory results: PubChem BioAssay AID1159580 (chemical genetic matrix, 2015)
About 2,000 (36%) of roughly 5,500 compounds were called active. Inconclusive results (about 18%) are left out. Cut-off read from the data, not from the text of the source: active = normalized growth mostly below about 0.91 (no sharp cut-off); inconclusive = no clear call, values can overlap the other calls; inactive = mostly above about 0.92. This is one part of the list.

Experiment: chemical genetic growth profiling, strain panel (AID 1159580);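 note: tested at 20 µM; growth read once vehicle control cultures reached saturation at 30 °C; 1 = growth at the plate median or of vehicle wells; lower values mean less growth of the strain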
Details: S. cerevisiae deletion strains, growth OD

Measured: normalized growth

COc1cc2c(cc1OC)[C@@H](c1ccccc1)CN(C)CC2
inactive: locus YAL040C, strain CLN3, hits give low values 1 | locus YCL061C, strain MRC1 (second series), hits give low values 1.01 | locus YDR363W, strain ESC2, hits give low values 1.01 | locus YER002W, strain NOP16, hits give low values 1 | locus YGR078C, strain PAC10, hits give low values 1.01 | locus YJR075W, strain HOC1, hits give low values 1.01 | locus YMR263W, strain SAP30, hits give low values 1.01 | locus YMR307W, strain GAS1, hits give low values 1.01 | locus YNL128W, strain TEP1, hits give low values 1.01 | locus YNL153C, strain GIM3, hits give low values 1.04 | locus YNL175C, strain NOP13, hits give low values 1 | locus YNL197C, strain WHI3, hits give low values 1 | locus YNL224C, strain SQS1, hits give low values 1 | locus YNL322C, strain KRE1, hits give low values 1.01 | locus YOR083W, strain WHI5 (second series), hits give low values 1.02 | locus YPL055C, strain LGE1, hits give low values 0.995 | locus YPL241C, strain CIN2, hits give low values 1.01

COC1=CC(=O)C(C(=O)c2ccccc2)=CC1=O
inactive: locus YAL021C, strain ccr4, hits give low values 1.01 | locus YAL026C, strain drs2, hits give low values 0.992 | locus YAL030W, strain snc1, hits give low values 0.993 | locus YBL061C, strain skt5, hits give low values 1.01 | locus YBR009C, strain hhf1, hits give low values 0.977 | locus YBR023C, strain chs3, hits give low values 0.988 | locus YBR171W, strain sec66, hits give low values 0.978 | locus YBR231C, strain swc5, hits give low values 0.972 | locus YBR279W, strain paf1, hits give low values 0.991 | locus YCL011C, strain gbp2, hits give low values 0.971 | locus YCL016C, strain dcc1, hits give low values 0.977 | locus YCL061C, strain MRC1, hits give low values 0.978 | locus YCL069W, strain vba3, hits give low values 0.996 | locus YCR088W, strain abp1, hits give low values 0.987 | locus YDL005C, strain med2, hits give low values 0.966 | locus YDL040C, strain nat1, hits give low values 0.981 | locus YDR001C, strain nth1, hits give low values 0.964 | locus YDR069C, strain doa4, hits give low values 0.965 | locus YDR137W, strain rgp1, hits give low values 0.938 | locus YDR159W, strain sac3, hits give low values 0.949 | locus YDR195W, strain ref2 0.964 | locus YDR297W, strain sur2, hits give low values 0.967 | locus YDR334W, strain swr1, hits give low values 0.96 | locus YDR335W, strain msn5, hits give low values 0.97 | locus YDR392W, strain spt3, hits give low values 0.98 | locus YEL003W, strain gim4, hits give low values 0.976 | locus YEL037C, strain rad23, hits give low values 0.986 | locus YEL061C, strain CIN8 (second series), hits give low values 0.98 | locus YER015W, strain faa2, hits give low values 0.98 | locus YER016W, strain bim1, hits give low values 0.974 | locus YER111C, strain swi4, hits give low values 0.973 | locus YER155C, strain BEM2 (second series), hits give low values 0.975 | locus YFR010W, strain ubp6, hits give low values 0.993 | locus YGL167C, strain pmr1, hits give low values 0.975 | locus YGL173C, strain kem1, hits give low values 1 | locus YGL227W, strain vid30, hits give low values 0.986 | locus YGL240W, strain doc1, hits give low values 0.955 | locus YGL253W, strain hxk2, hits give low values 0.987 | locus YHR013C, strain ard1, hits give low values 0.967 | locus YHR027C, strain rpn1, hits give low values 0.966 | locus YHR030C, strain SLT2, hits give low values 1.02 | locus YHR079C, strain IRE1, hits give low values 1.02 | locus YHR142W, strain chs7, hits give low values 0.996 | locus YJL092W, strain hpr5, hits give low values 0.968 | locus YJL095W, strain BCK1 (second series), hits give low values 0.971 | locus YJL095W, strain BCK1, hits give low values 1.02 | locus YJL115W, strain asf1, hits give low values 0.956 | locus YJL129C, strain trk1, hits give low values 0.941 | locus YJL154C, strain vps35, hits give low values 0.974 | locus YJL164C, strain tpk1, hits give low values 0.988 | locus YJL166W, strain qcr8, hits give low values 1.01 | locus YJR066W, strain TOR1, hits give low values 0.94 | locus YKL160W, strain elf1, hits give low values 0.991 | locus YKR026C, strain gcn3, hits give low values 0.993 | locus YKR091W, strain srl3, hits give low values 0.97 | locus YLL001W, strain dnm1, hits give low values 0.972 | locus YLL026W, hits give low values 1 | locus YLL041C, strain sdh2, hits give low values 0.98 | locus YLR027C, strain aat2, hits give low values 0.976 | locus YLR113W, strain HOG1, hits give low values 1.02 | locus YLR221C, strain rsa3, hits give low values 0.988 | locus YLR258W, strain gsy2, hits give low values 0.997 | locus YLR262C, strain YPT6 (second series), hits give low values 0.975 | locus YLR320W, strain mms22, hits give low values 0.981 | locus YLR342W, strain FKS1, hits give low values 0.983 | locus YLR357W, strain rsc2, hits give low values 0.946 | locus YLR370C, strain arc18, hits give low values 0.959 | locus YLR384C, strain iki3, hits give low values 0.979 | locus YML120C, strain ndi1, hits give low values 1 | locus YMR058W, strain fet3, hits give low values 0.966 | locus YMR125W, strain sto1, hits give low values 0.987 | locus YMR129W, hits give low values 1 | locus YMR205C, strain PFK2, hits give low values 1 | locus YMR231W, strain pep5, hits give low values 0.991 | locus YNL071W, strain lat1, hits give low values 0.985 | locus YNL183C, strain NPR1, hits give low values 0.969 | locus YNL209W, strain ssb2, hits give low values 0.977 | locus YNL248C, strain rpa49, hits give low values 0.992 | locus YNL322C, strain KRE1 (second series), hits give low values 0.965 | locus YNR049C, strain mso1, hits give low values 0.964 | locus YOR001W, strain rrp6, hits give low values 0.975 | locus YOR070C, strain gyp1, hits give low values 0.977 | locus YOR080W, strain dia2, hits give low values 1 | locus YOR083W, strain WHI5, hits give low values 0.991 | locus YOR106W, strain vam3, hits give low values 0.992 | locus YOR231W, strain MKK1, hits give low values 1.04 | locus YOR265W, strain rbl2, hits give low values 0.986 | locus YOR270C, strain vph1, hits give low values 1.01 | locus YOR290C, strain snf2, hits give low values 0.965 | locus YPL051W, strain arl3, hits give low values 0.984 | locus YPL078C, strain atp4, hits give low values 0.975 | locus YPL106C, strain sse1, hits give low values 0.927 | locus YPL240C, strain hsp82, hits give low values 0.977 | locus YPL256C, strain CLN2, hits give low values 1.04
